From the supplement of paper PMC6555819 come the findings set out here.

What all share (test): PBM binding z-score (relative to random genomic background probes); higher = stronger binding; sequences stand for … in GC…GCGATTGACAGCGTAGAATGAAGG
Test [1] has as its system RARb homodimer (NR concentration 270 nM). An outline of the steps: (§1)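 Random background probes are the reference for binding z-scores. These scores derive from regression-normalized fluorescence on custom Agilent 4×180K protein-binding microarrays incubated 1 h with ligand-free nuclear receptor dimers. Binding was detected with antibodies against each partner (one per run).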

Test [2] concerns RARg:RXRa (NR concentration 270 nM, RXRa partner concentration 90 nM). The essentials:
as §1

Test [3] deals with RARg homodimer (NR concentration 270 nM). The essentials:
as §1

Test [4] relates to RXRa DBDmut IVT, anti-RXR (DBD mutation: RXRa K156A/R161A, NR concentration 90 nM). The essentials:
as §1

Test [5] deals with RXRa homodimer (NR concentration 180 nM). The essentials: as §1
Test [6] concerns THRa:RXRa (NR concentration 90 nM, RXRa partner concentration 90 nM). The essentials:
as §1

Test [7] has as its system THRa homodimer (NR concentration 90 nM). An outline of the steps: as §1
Test [8] deals with VDR homodimer (NR concentration 270 nM). An outline of the steps: as §1

As to TCTTGTAGATCAGCTGGTTAAGAAAGCTGGCCAA, the PBM binding z-score was -0.771 in test [1]; -0.465 in test [2]; -0.758 in test [3]; 0.269 in test [4]; -0.351 in test [5]; -0.515 in test [6]. The PBM binding z-score is -1.3 in test [7] and -0.694 in test [8].
Take TTCCCAAGGTGAGCTGAGGTCGTTGATCCAACTC: the PBM binding z-score in test [1] turned out to be 1.95; in test [2] it was 1.28; in test [3], 0.949; in test [4], 0.117; in test [5], 1.34; in test [6], 4.52. In addition, the PBM binding z-score in test [7] was 2.4; in test [8], 2.61.
Turning to AGTCAAAGTTCAACTAGGTAACGTAAGATATGCT, the PBM binding z-score in test [1] turned out to be 3.9; in test [2], 5.82; in test [3], 6.57; in test [4] it was 4.34; in test [5], 4.89; in test [6] it was 3. In addition, the figures for the PBM binding z-score in test [7] and in test [8] were 0.196 and 4.09, respectively.
As to CAAACTATGTCACGAAAGGTCAAAGTCGAATGAC, the PBM binding z-score is 5.15 in test [1]; 6.02 in test [2]; 5.58 in test [3]; 1.55 in test [4]; 6.73 in test [5]; 4.49 in test [6]. Further, the results for the PBM binding z-score in test [7] and in test [8] were 1.4 and 2.8, respectively.
For ATCTCTAGCTAAAAGTTCAGTGAATCCCGAGGAT, the PBM binding z-score in test [1] was 2.38; in test [2], 1.43; in test [3] it was 1.84; in test [4], 0.736; in test [5], 0.493; in test [6] it was 0.457. For the same sequence, the PBM binding z-score in test [7] is -0.0184; in test [8], 1.64.
Turning to ACAGACAGGTGAGGGAAGGTAACTCAGCTGGACG, the PBM binding z-score in test [1] is 0.595; in test [2], 0.445; in test [3], 0.526; in test [4] it was -0.769; in test [5], 0.426; in test [6], 2.31. Besides, the values for the PBM binding z-score in test [7] and in test [8] were -0.12 and -0.764, respectively.
TCTCTTAGTTGAAGGGCAACCGACGAGTCCGTTT: the PBM binding z-score in test [1] is 1.22; in test [2], 0.587; in test [3], 0.371; in test [4], 1.52; in test [5] it was 0.71; in test [6] it was 0.283. In addition, the PBM binding z-score came to 0.0407 in test [7] and 1.24 in test [8].
Consider ATCGAAAGGTCGACGAGGTGAGTTTACACCGTTT, for which the PBM binding z-score in test [1] stood at 3.04; in test [2], 4.11; in test [3], 3.94; in test [4], 1.48; in test [5], 4.05; in test [6], 3.8. Besides, the PBM binding z-score was found to be 0.782 in test [7] and 2.35 in test [8].
TCTTGTAGATCAACAGGAGTTTAAGAAAGATCGA: the PBM binding z-score in test [1] was -0.522; in test [2], 0.249; in test [3] it was -0.0816; in test [4], 0.335; in test [5], 0.176; in test [6], -0.275. The values for the PBM binding z-score in test [7] and in test [8] were -1.05 and 0.485, respectively.
Take TCTAGTTGGTCACGGAGGTCACATACGACGGGTA: the PBM binding z-score in test [1] came to 4.57; in test [2] it was 4.42; in test [3], 4.92; in test [4] it was 1.16; in test [5] it was 4.57; in test [6], 3.68. Further, the figures for the PBM binding z-score in test [7] and in test [8] were 2.58 and 2.84, respectively.
As for ATATGTAGGTTTGCTGGGGTCATTCAGACTAGGC, the PBM binding z-score stood at 3.3 in test [1]; 3.6 in test [2]; 2.31 in test [3]; 2.62 in test [4]; 4.91 in test [5]; 4.29 in test [6]. The results for the PBM binding z-score in test [7] and in test [8] were 3.2 and 5.58, respectively.
For TAGCCTAGGTCATGGGGCCAGTATAGTACGCATC, the PBM binding z-score in test [1] came out at 3.29; in test [2] it was 4.5; in test [3], 4.7; in test [4], 0.621; in test [5], 3.6; in test [6], 3.49. Further, the PBM binding z-score in test [7] was found to be 1.43; in test [8], 1.05.
For the sequence ACAGACAGGTGAGTGAAGGTTACTCAGCTGGACG, the PBM binding z-score in test [1] was 0.978; in test [2], 0.724; in test [3], 0.906; in test [4] it was -0.643; in test [5], 0.869; in test [6] it was 1.68. In addition, the PBM binding z-score is -0.671 in test [7] and -0.214 in test [8].
In the case of AGAATGAGGTTACCAAAGATCATGGAAACGCTTG, the PBM binding z-score worked out at 0.797 in test [1]; 2.26 in test [2]; 1.87 in test [3]; 1.21 in test [4]; 2.81 in test [5]; 3.03 in test [6]. The PBM binding z-score in test [7] turned out to be 0.729; in test [8], 0.455.
